{"source": "the supplement of paper PMC6555819"}
{"tested_on": "PPARg:RXRa 30nM:10nM, anti-RXR (NR concentration 30 nM, RXRa partner concentration 10 nM)", "experiment": "PBM binding z-score (relative to random genomic background probes); higher = stronger binding; sequences stand for … in GC…GCGATTGACAGCGTAGAATGAAGG", "outline": "(§1)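 Scanned fluorescence from custom Agilent 4×180K protein-binding microarrays was regression-normalized. Binding z-scores use random background probes as reference. Ligand-free nuclear receptor dimers were incubated on the arrays for 1 h and detected with antibodies against each partner (one per run).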"}
{"sequence": "CTAACTAGGTCACGAAAGGTCAAAGTCGAATGAC", "PBM binding z-score": 7.33}
{"sequence": "CCTGCTAGGACAATGGTCAGCTAAAGCAGCTCGC", "PBM binding z-score": -0.505}
{"sequence": "CAAACTAGGTCAAAGGTCAAGGTCGAGCCAACCA", "PBM binding z-score": 15.3}
{"sequence": "GATACAGGGTCAAGGCCAGAATACGCGTATTGAT", "PBM binding z-score": 2.61}
{"sequence": "CGAACTAGGTCAGAGCAGGACAGTGAAGGATGAT", "PBM binding z-score": 2.43}
{"sequence": "CAAACTAGGTCAAAGGTCAAAGACGAGCCAACCA", "PBM binding z-score": 15.4}
{"sequence": "ATCTCTAGGTGAAAGTTCAGTGAATCCCGAGGAT", "PBM binding z-score": 9.07}
{"sequence": "CAAACTAGGTCACAGAGGTCAAAGTTCGTGCGTA", "PBM binding z-score": 6.72}
{"sequence": "CCTTACGGGTCTAGGTTATAGCACGGGTGGTACG", "PBM binding z-score": -0.428}
{"sequence": "TCTTGTAGATCAAAGGTCAAGAAAGCCGAAGCCT", "PBM binding z-score": 8.45}
{"sequence": "ATATGTAGGTCAGGGTCATTCAGAAAGTAGGGAA", "PBM binding z-score": 6.11}
{"sequence": "AGTCAAAGTTCATCTGGGTAACGTAAGATATGCT", "PBM binding z-score": 3.73}
{"sequence": "TTACCAAGGTAAAAGGTCGTTGATGCACGCCTTG", "PBM binding z-score": 5.65}
{"sequence": "ACTAGAAGGCCAAGGGTCACTCAAGATTAGTCCG", "PBM binding z-score": 5.69}
{"sequence": "GATACAGGGTCAGCTAGAGGTCAGAGTATGGAAA", "PBM binding z-score": 1.99}
{"sequence": "TCATATAGGTAATAAAGGTGAAAGTCGGCATCTA", "PBM binding z-score": 4.71}
{"sequence": "TCTTGTAGATCAAAGCTTAAGAAAGCCGAAGCCT", "PBM binding z-score": 2.55}
{"tested_on": "PPARg:RXRa 90nM:30nM, anti-RXR (NR concentration 90 nM, RXRa partner concentration 30 nM)", "experiment": "PBM binding z-score (relative to random genomic background probes); higher = stronger binding; sequences stand for … in GC…GCGATTGACAGCGTAGAATGAAGG", "outline": "as §1"}
{"sequence": "ATCTCTAGGTAAATGTTCAGTGAATCCCGAGGAT", "PBM binding z-score": 0.967}
{"sequence": "AGTCAAAGTTCAGGACGAGGTAAAGTAAAGCACG", "PBM binding z-score": 4.21}
{"sequence": "CCTACTGGGCCAAAGGTCATAGATTCCAATGCTC", "PBM binding z-score": 11.5}
{"sequence": "AGTAAAAGTTCACTAGGTAACGTAAGATTCAGCT", "PBM binding z-score": 4.23}
{"sequence": "GCTTCCGGGTCAAAGGTTATAGCATGAATAGAAT", "PBM binding z-score": 11.4}
{"sequence": "CAAACTAGGTCACGAAAGGTCAAAATCGAATGAC", "PBM binding z-score": 8.42}
{"sequence": "CGAACTAGGTCAAAGGACACTGAAAGGCGACGTA", "PBM binding z-score": 10.8}
{"sequence": "GGAACGGGGGCATTCGAGTTGATAGCATGGCGAT", "PBM binding z-score": 3.65}
{"sequence": "ACTAGGAGGACAAAGGTCAGAGCTACGCCAGTGA", "PBM binding z-score": 8.99}
{"sequence": "TATACTGGGTCAAAGGCCAGAGTACGAATGTCGA", "PBM binding z-score": 10.2}
{"sequence": "CAAACTAGGTCAAGGTCAAATTCGGTTTGTGCCA", "PBM binding z-score": 8.35}
{"sequence": "AGTCAAAGTTCACTAGGCAACGTAAGATTCAGCT", "PBM binding z-score": 5.38}
{"sequence": "CGTCCAAGGTCAATGTTAGGTCAGTGAAAGCATT", "PBM binding z-score": 3.1}
{"sequence": "CGTCCAAGGTCAGAGAGGTCAGTGTATGCCGAGT", "PBM binding z-score": 2.53}
{"sequence": "ACTAGCAGGCCAAAGGTCACTCAAGATTAGTCCG", "PBM binding z-score": 9.39}
{"sequence": "GATACAGGGTGAGCTAGAGGCCAGAGTATGGAAA", "PBM binding z-score": -0.422}
{"sequence": "CAAACTAGGTCAAAGGTCAACGTCGAGCCAACCA", "PBM binding z-score": 14.4}
{"sequence": "CGGACTGGGGCAAAGGTTACCATACTCAGTACGA", "PBM binding z-score": 11.7}
{"sequence": "GCATACGGGTCAAAGGTTATAGCATGAATAGAAT", "PBM binding z-score": 11.7}
{"sequence": "ACTAGCAGGTCAAGGGTCACTCAAGATTAGTCCG", "PBM binding z-score": 10.3}
{"sequence": "CAAACTAGGTCACGAGGTCAAAGTCCGCTTCCCG", "PBM binding z-score": 8.74}
{"sequence": "TCATATAGGTTAAGGTGAAAGTCGAACGATATGA", "PBM binding z-score": 4.87}
{"sequence": "CTAACTAGGTCACGAAAGGTCAAAGTCGAATGAC", "PBM binding z-score": 8.68}
{"sequence": "CCTGCTAGGACAATGGTCAGCTAAAGCAGCTCGC", "PBM binding z-score": 0.711}
{"sequence": "CAAACTAGGTCAAAGGTCAAGGTCGAGCCAACCA", "PBM binding z-score": 14.1}
{"sequence": "GATACAGGGTCAAGGCCAGAATACGCGTATTGAT", "PBM binding z-score": 4.58}
{"sequence": "CGAACTAGGTCAGAGCAGGACAGTGAAGGATGAT", "PBM binding z-score": 4.19}
{"sequence": "CAAACTAGGTCAAAGGTCAAAGACGAGCCAACCA", "PBM binding z-score": 14.3}
{"sequence": "ATCTCTAGGTGAAAGTTCAGTGAATCCCGAGGAT", "PBM binding z-score": 11.4}
{"sequence": "CAAACTAGGTCACAGAGGTCAAAGTTCGTGCGTA", "PBM binding z-score": 8.5}
{"sequence": "CCTTACGGGTCTAGGTTATAGCACGGGTGGTACG", "PBM binding z-score": -0.39}
{"sequence": "TCTTGTAGATCAAAGGTCAAGAAAGCCGAAGCCT", "PBM binding z-score": 10.1}
{"sequence": "ATATGTAGGTCAGGGTCATTCAGAAAGTAGGGAA", "PBM binding z-score": 7.76}
{"sequence": "AGTCAAAGTTCATCTGGGTAACGTAAGATATGCT", "PBM binding z-score": 5.62}
{"sequence": "TTACCAAGGTAAAAGGTCGTTGATGCACGCCTTG", "PBM binding z-score": 6.87}
{"sequence": "ACTAGAAGGCCAAGGGTCACTCAAGATTAGTCCG", "PBM binding z-score": 7.96}
{"sequence": "GATACAGGGTCAGCTAGAGGTCAGAGTATGGAAA", "PBM binding z-score": 3.52}
{"sequence": "TCATATAGGTAATAAAGGTGAAAGTCGGCATCTA", "PBM binding z-score": 4.65}
{"sequence": "TCTTGTAGATCAAAGCTTAAGAAAGCCGAAGCCT", "PBM binding z-score": 2.08}
